In PubChem BioAssay (NCATS):
Values joined by “and” are separate entries in the source; they are usually repeats but may differ in a detail not shown here. Equal values may be shown once. Inconclusive results are not listed. Some structures have more than one record in an assay (separate samples or runs), and their calls can disagree. Active and inactive are the calls of the source. Unless noted, calls come from the whole dose curve; as a rule, active = well fitted curve in the direction sought with a large enough effect; inconclusive = small, poorly fitted or top-dose-only effect, or another doubt; inactive = no such curve, though single readings can be large; an effect the other way counts as inactive or inconclusive.

Experiments:
WaGa = test: qHTS assay to identify novel small-molecules to repurpose for Merkel cell carcinoma treatment (AID 1296009); details: MCC and control cell lines, CellTiter-Glo viability, 72 h; series mostly up to 46 µM; note: nearly all actives have a fitted effect of over 60% in size; note: potency is the fitted concentration of half-maximal effect
In short: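 72 hr, 37 degree celsius; NPC 8-pt / MIPE 11-pt dose response; compound pinned in DMSO; CellTiter-Glo, 10 min RT, luminescence; normalized to no-cell and DMSO controls.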

C33A = test: Primary qHTS to identify gynecologic anti-cancer compounds using libraries of approved drugs and bioactive compounds (AID 1345084); details: Gynecologic cancer cell panel viability, ATPlite luminescence, 48 h; series mostly up to 57.5 µM; note: % is set by controls: 0 for no effect and ±100 for the full control effect; nearly all actives have a fitted effect of over 55% in size
In short: (§1)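 ATP-based viability (ATPlite), 1,000 cells/well, 16 h pre-incubation, 48 h compound at 37 C, 5% CO2, 15 min RT before read.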

CASKI = test: as above; details: Gynecologic cancer cell panel viability, ATPlite luminescence, 48 h; series mostly up to 57.5 µM
In short: as §1

HeLa = test: as above; details: Gynecologic cancer cell panel viability, ATPlite luminescence, 48 h; series mostly up to 57.5 µM
In short: as §1

Hek293T = test: as above; details: Gynecologic cancer cell panel viability, ATPlite luminescence, 48 h, control line for the selectivity index; series mostly up to 57.5 µM
In short: as §1

JEG-3 = test: as above; details: Gynecologic cancer cell panel viability, ATPlite luminescence, 48 h; series mostly up to 57.5 µM
In short: as §1

OV90 = test: as above; details: Gynecologic cancer cell panel viability, ATPlite luminescence, 48 h; series mostly up to 57.5 µM
In short: as §1

PA-1 = test: as above; details: Gynecologic cancer cell panel viability, ATPlite luminescence, 48 h; series mostly up to 57.5 µM
In short: as §1

Tov112D = test: as above; details: Gynecologic cancer cell panel viability, ATPlite luminescence, 48 h; series mostly up to 57.5 µM
In short: as §1

Es-2 = test: as above; details: Gynecologic cancer cell panel viability, ATPlite luminescence, 48 h; series mostly up to 57.5 µM
In short: as §1

SKOV3 = test: as above; details: Gynecologic cancer cell panel viability, ATPlite luminescence, 48 h; series mostly up to 57.5 µM
In short: as §1

Tov-21-G = test: as above; details: Gynecologic cancer cell panel viability, ATPlite luminescence, 48 h; series mostly up to 57.5 µM
In short: as §1

[1] = Drug repurposing screens with cells derived from glioblastoma tumor samples (AID 1345199); details: GBM patient neurospheres viability, ATP luminescence, 48 h; note: nearly all actives have a fitted effect of over 40% in size; note: potency is the fitted concentration of half-maximal effect; for activity, negative = cell killing: % is set by controls: 0 for no effect and ±100 for the full control effect
In short: (§2)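 Four patient lines of CD133+ GBM neurospheres were screened at several concentrations; hits were retested in those lines plus three slower-growing GBM lines, using 48-hour treatment and ATP-based viability.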

astro = test: as above; details: viability, ATP luminescence, 48 h; series mostly up to 45.9 µM
In short: as §2

[2] = target: Nuclear receptor subfamily 1 group I member 2 (Rattus norvegicus) (UniProt Q9R1A7); test: qHTS assay for small molecule activators of the rat pregnane X receptor (rPXR) signaling pathway (AID 651751; call rule not given here; note: 0% is about no effect); details: rPXR reporter cells, luciferase (One-Glo), 24 h
Sequence of Nuclear receptor subfamily 1 group I member 2 (Rattus norvegicus) (Q9R1A7 whole entry, looked up): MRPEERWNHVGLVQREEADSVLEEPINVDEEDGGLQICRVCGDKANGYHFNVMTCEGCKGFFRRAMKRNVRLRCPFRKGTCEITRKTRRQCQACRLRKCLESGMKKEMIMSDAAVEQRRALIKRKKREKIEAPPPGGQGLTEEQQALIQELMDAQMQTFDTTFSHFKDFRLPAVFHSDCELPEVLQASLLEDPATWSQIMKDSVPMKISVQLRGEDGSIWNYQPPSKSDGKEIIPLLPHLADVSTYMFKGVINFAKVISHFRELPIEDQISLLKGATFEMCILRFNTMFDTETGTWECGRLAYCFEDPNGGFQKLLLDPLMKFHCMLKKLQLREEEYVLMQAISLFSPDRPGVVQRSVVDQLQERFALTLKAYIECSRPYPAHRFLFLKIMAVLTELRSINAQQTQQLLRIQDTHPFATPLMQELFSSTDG

[3] = qHTS assay for small molecule activators of the human pregnane X receptor (PXR) signaling pathway (AID 720659; call rule not given here; note: 0% is about no effect)
CAOV3 = test: Primary qHTS to identify gynecologic anti-cancer compounds using libraries of approved drugs and bioactive compounds (AID 1345084); details: Gynecologic cancer cell panel viability, ATPlite luminescence, 48 h; series mostly up to 57.5 µM; note: % is set by controls: 0 for no effect and ±100 for the full control effect; nearly all actives have a fitted effect of over 55% in size
In short: as §1

[4] = at 45.9 µM (top of the series), tumour line B
[5] = at 45.9 µM (top of the series), tumour line D
[6] = at 46 µM (top of the series), tumour line A
[7] = at 46.1 µM (top of the series), tumour line C

N#CC[C@H](C1CCCC1)n1cc(-c2ncnc3[nH]ccc23)cn1
inactive: Potency (WaGa) | Potency (C33A) | Potency (CASKI) | Potency (HeLa) | Potency (Hek293T) | Potency (JEG-3) | Potency (OV90) | Potency (PA-1) | Potency (Tov112D)

Cc1n[nH]c(C)c1Cc1sc2c(c1C(=O)N1C[C@H](O)CO1)c(=O)n(C)c(=O)n2CC(C)C
inactive: Potency (WaGa) | Potency (C33A) | Potency (CASKI) | Potency (Es-2) | Potency (HeLa) | Potency (Hek293T) | Potency (JEG-3) | Potency (OV90) | Potency (PA-1) | Potency (SKOV3) | Potency (Tov-21-G) | Potency (Tov112D)

NC(=O)c1cnccn1
inactive: Potency (WaGa) | Potency (C33A) | Potency (CASKI) | Potency (Es-2) | Potency (HeLa) | Potency (Hek293T) | Potency (JEG-3) | Potency (OV90) | Potency (PA-1) | Potency (SKOV3) | Potency (Tov-21-G) | Potency (Tov112D) | activity, negative = cell killing [1, 4] -8.76% | activity, negative = cell killing [1, 5] -23.3% | activity, negative = cell killing [1, 6] -24.5% | activity, negative = cell killing [1, 7] -17% | Potency (astro) | max response [2] -0.614% and 3.04% | outcome [3]

OCCn1cc(-c2cnc3nnn(Cc4ccc5ncccc5c4)c3n2)cn1
inactive: Potency (WaGa) | Potency (C33A) | Potency (CASKI) | Potency (Es-2) | Potency (HeLa) | Potency (Hek293T) | Potency (JEG-3) | Potency (OV90) | Potency (PA-1) | Potency (SKOV3) | Potency (Tov-21-G) | Potency (Tov112D)

CC(C)OC(=O)C1=CN(C(=O)c2ccc(F)c(F)c2)CC(C)(C)c2c1[nH]c1ccccc21
inactive: Potency (WaGa) | Potency (C33A) | Potency (CASKI) | Potency (Es-2) | Potency (HeLa) | Potency (Hek293T) | Potency (JEG-3) | Potency (OV90) | Potency (PA-1) | Potency (SKOV3) | Potency (Tov-21-G) | Potency (Tov112D)

C1COC(NC(C2CC2)C2CC2)=N1
inactive: Potency (WaGa) | Potency (C33A) | Potency (CASKI) | Potency (Es-2) | Potency (HeLa) | Potency (Hek293T) | Potency (JEG-3) | Potency (OV90) | Potency (PA-1) | Potency (SKOV3) | Potency (Tov-21-G) | Potency (Tov112D) | activity, negative = cell killing [1, 4] -27.8% | activity, negative = cell killing [1, 7] -23.7% | Potency (astro)

CC1(C)CNc2cc(NC(=O)c3cccnc3NCc3ccncc3)ccc21
inactive: Potency (C33A) | Potency (CAOV3) | Potency (CASKI) | Potency (Es-2) | Potency (HeLa) | Potency (Hek293T) | Potency (JEG-3) | Potency (PA-1) | Potency (SKOV3) | Potency (Tov-21-G) | Potency (Tov112D)

NC[C@H](O)c1ccc(O)c(O)c1
inactive: Potency (C33A) | Potency (CAOV3) | Potency (CASKI) | Potency (Es-2) | Potency (HeLa) | Potency (Hek293T) | Potency (JEG-3) | Potency (OV90) | Potency (PA-1) | Potency (SKOV3) | Potency (Tov-21-G) | Potency (Tov112D) | activity, negative = cell killing [1, 4] -10.5% | activity, negative = cell killing [1, 5] -7.44% | activity, negative = cell killing [1, 6] -26.2% | activity, negative = cell killing [1, 7] -17.3% | Potency (astro) | max response [2] 2.15% | outcome [3]

Nc1nc2[nH]cc(CCc3ccc(C(=O)N[C@@H](CCC(=O)O)C(=O)O)cc3)c2c(=O)[nH]1
inactive: activity, negative = cell killing [1, 4] -23.6% | activity, negative = cell killing [1, 5] -14.3% | Potency (astro)
active: Potency (WaGa) 2.35 µM | Potency ([1]; tumour line A) 251 nM

C[C@@H]1CN(Cc2ccc(F)cc2)[C@@H](C)CN1C(=O)c1cc2c(C(=O)C(=O)N(C)C)cn(C)c2cc1Cl
inactive: Potency (C33A) | Potency (CASKI) | Potency (Es-2) | Potency (HeLa) | Potency (Hek293T) | Potency (JEG-3) | Potency (OV90) | Potency (PA-1) | Potency (SKOV3) | Potency (Tov-21-G) | Potency (Tov112D)

Clc1ccc(Nc2nnc(Cc3ccncc3)c3ccccc23)cc1
active: Potency ([1]; tumour line A) 12.6 µM and 7.08 µM
inactive: Potency (C33A) | Potency (CAOV3) | Potency (CASKI) | Potency (Es-2) | Potency (HeLa) | Potency (Hek293T) | Potency (JEG-3) | Potency (OV90) | Potency (PA-1) | Potency (SKOV3) | Potency (Tov-21-G) | Potency (Tov112D) | activity, negative = cell killing [1, 4] -12.8% and 0.35% | activity, negative = cell killing [1, 7] -11.6% and 1.14%

O=C(Nc1cccnc1)N1CCC(Cc2cccc(Oc3ccc(C(F)(F)F)cn3)c2)CC1
inactive: Potency (HeLa) | Potency (PA-1)

CS(=O)(=O)c1ccc(C(=O)Nc2ccc(Cl)c(-c3ccccn3)c2)c(Cl)c1
inactive: Potency (WaGa) | Potency (CAOV3) | Potency (CASKI) | Potency (Es-2) | Potency (HeLa) | Potency (Hek293T) | Potency (JEG-3) | Potency (OV90) | Potency (PA-1) | Potency (SKOV3) | Potency (Tov-21-G) | Potency (Tov112D)
